Compounds without any hit were thinned out: in the full panel of roughly 83,000, 20% have a hit.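 For each line, cells grew in 96-well plates with the test compound present at a single concentration for 48 hours.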 Values without a mark were called inactive. The source made the active and inactive calls. Rule for the calls: active = growth percent below 10; inactive = the rest.

The test system of one assay is HOP-62 NSCLC. Kind of assay: NCI-60 one-dose screen, 48 h (100 = growth as untreated, 0 = no growth, -100 = all killed). The note with it: 10 µM.
For `COc1ccc(C2c3sc4ccc(C)cc4c3Oc3nc(N)nc(N)c32)cc1` (stereo not drawn), the growth was 79.4%.

As for `Cc1cc(N=C2NC(=O)S/C2=C\c2ccc(F)cc2)n[nH]1`, the growth is 26.7%.

With `Cn1cc(-c2nnc(N)nc2-c2c[nH]c3ccccc23)c2cc(Br)cnc21`, the growth is 50.6%.

As for `O=C(CC(=O)Nc1ccc(Oc2ncnc3scc(Nc4n[nH]c(=S)s4)c23)cc1)Nc1ccc(Cl)cc1`, the growth is 89.1%.

Turning to `O=C1NC2C=CC=CC2/C1=C1/SC(=S)N(C2CC(=O)N(c3ccc(Br)cc3)C2=O)C1=O` (stereo not drawn), the growth was 99.2%.

Turning to `CC1(C)CC(=O)C2=C(C1)N(Cc1ccc(C(=O)O)cc1)C1=C(C(=O)CC(C)(C)C1)C2c1ccc(Cl)cc1`, the growth was 101%.

Regarding `Cc1ccc2c(c1)C(=O)/C(=C/c1ccc([N+](=O)[O-])cc1)S2`, the growth was 92%.

On to `O=C(Nc1ccc(OCc2ccc(Cl)cc2)cc1)Nc1ccc(Cl)c(C(F)(F)F)c1`, for which the growth is 19.5%.

As to `Cn1cc(-c2nc(N)nnc2-c2c[nH]c3ccccc23)c2cc(Br)cnc21`, the growth is 28.5%.

Consider `O=C(CSc1nc2ccccc2c(=O)n1-c1ccc(Cl)cc1)Nc1ccc(-c2nc3ccccc3[nH]2)cc1`, for which the growth is 5.56% (active).

For `Cc1ccc2c(c1)C(=O)/C(=C/c1c[nH]c3ccccc13)S2`, the growth was 47.4%.

For the compound `COc1cccc(O)c1/C=C1\SCc2cc3c(OC)cccc3[o+]c21`, the growth is 105%.

Turning to `COc1cc(C2CC(c3ccc(Oc4ccc(Cl)cc4)cc3)=NN2c2nc(-c3ccc(Cl)cc3)c(C#N)c(N3CCOCC3)n2)cc(OC)c1OC` (stereo not drawn), the growth was 98.9%.

For the compound `O=C(Nc1ccc(OCC(=O)c2ccc(Cl)cc2)cc1)Nc1ccc(Cl)c(C(F)(F)F)c1`, the growth was 47.6%.

As to `Cc1ccc2sc3c(c2c1)Oc1nc[nH]c(=O)c1C3c1cccc(F)c1` (stereo not drawn), the growth is 98.6%.

On to `Cc1cc(N=C2NC(=O)/C(=C/c3cc(C(C)(C)C)c(O)c(C(C)(C)C)c3)S2)n[nH]1`, for which the growth is 8.56% (active).

In the case of `COc1ccc(C2c3sc4ccc(C)cc4c3Oc3nc[nH]c(=O)c32)cc1` (stereo not drawn), the growth was 69.4%.

For `COc1cccc(C(=O)CSc2nc(-c3ccc(OCc4ccccc4)c(OC)c3)c(C#N)c(=O)[nH]2)c1`, the growth is 92.2%.

On to `Cc1ccc(COc2ccc(NC(=O)Nc3ccc(Cl)c(C(F)(F)F)c3)cc2)cc1`, for which the growth is 97.9%.

As to `CC(C)(C)c1cc(/C=C2\S/C(=N/c3ncn[nH]3)NC2=O)cc(C(C)(C)C)c1O`, the growth was 21.3%.

In the case of `Cn1cc(/C=C(/SS/C(=C/c2cn(C)c3cccc(C(=O)O)c23)C(=O)O)C(=O)O)c2c(C(=O)O)cccc21`, the growth was 103%.

On to `COc1ccc(C(=O)COc2ccc(NC(=O)Nc3ccccc3)cc2)cc1`, for which the growth is 101%.

In the case of `CCn1c(SCC(=O)Nc2ccc(-c3nc4ccccc4[nH]3)cc2)nc2ccccc2c1=O`, the growth was -80.4% (active).

For `O=C(Nc1ccc(OCc2ccc(F)cc2)cc1)Nc1ccc(Cl)c(C(F)(F)F)c1`, the growth is 11.4%.

Turning to `O=C(CC(=O)Nc1ccc(Oc2ncnc3scc(Nc4n[nH]c(=S)s4)c23)cc1)Nc1ccc(Br)cc1`, the growth was 99.8%.

Consider `COc1ccc(C(=O)COc2ccc(NC(=O)Nc3ccc(Cl)c(C(F)(F)F)c3)cc2)cc1`, for which the growth was 42.8%.

`O=C(Nc1ccc(Oc2ncnc3scc(Nc4n[nH]c(=S)s4)c23)cc1)C1(C(=O)Nc2cccc(C(F)(F)F)c2)CC1`: the growth was 92.8%.

On to `O=C1NC(=S)S/C1=C\c1cn(-c2ccccc2)nc1-c1ccc([N+](=O)[O-])cc1`, for which the growth was 19.4%.

As to `O=C(CSc1nc2ccccc2c(=O)n1-c1ccc(Cl)cc1)Nc1ccc(-c2nc3ccc([N+](=O)[O-])cc3[nH]2)cc1`, the growth was 0.0608% (active).

Another assay concerns NCI-H460 lung. The description is as above. Conditions: 10 µM.
Take `COc1ccc(C2c3sc4ccc(C)cc4c3Oc3nc(N)nc(N)c32)cc1` (stereo not drawn): the growth is 88.8%.

As for `Cc1cc(N=C2NC(=O)S/C2=C\c2ccc(F)cc2)n[nH]1`, the growth was 5.74% (active).

For `Cn1cc(-c2nnc(N)nc2-c2c[nH]c3ccccc23)c2cc(Br)cnc21`, the growth is 42.3%.

For the compound `O=C(CC(=O)Nc1ccc(Oc2ncnc3scc(Nc4n[nH]c(=S)s4)c23)cc1)Nc1ccc(Cl)cc1`, the growth is 85.5%.

For the compound `O=C1NC2C=CC=CC2/C1=C1/SC(=S)N(C2CC(=O)N(c3ccc(Br)cc3)C2=O)C1=O` (stereo not drawn), the growth is 100%.

For `CC1(C)CC(=O)C2=C(C1)N(Cc1ccc(C(=O)O)cc1)C1=C(C(=O)CC(C)(C)C1)C2c1ccc(Cl)cc1`, the growth was 104%.

With `Cc1ccc2c(c1)C(=O)/C(=C/c1ccc([N+](=O)[O-])cc1)S2`, the growth was 92.5%.

As to `O=C(Nc1ccc(OCc2ccc(Cl)cc2)cc1)Nc1ccc(Cl)c(C(F)(F)F)c1`, the growth is 7.92% (active).

On to `Cn1cc(-c2nc(N)nnc2-c2c[nH]c3ccccc23)c2cc(Br)cnc21`, for which the growth is 4.09% (active).

For the compound `O=C(CSc1nc2ccccc2c(=O)n1-c1ccc(Cl)cc1)Nc1ccc(-c2nc3ccccc3[nH]2)cc1`, the growth was -12.6% (active).

`Cc1ccc2c(c1)C(=O)/C(=C/c1c[nH]c3ccccc13)S2`: the growth is 33.6%.

As for `COc1cccc(O)c1/C=C1\SCc2cc3c(OC)cccc3[o+]c21`, the growth is 127%.

In the case of `COc1cc(C2CC(c3ccc(Oc4ccc(Cl)cc4)cc3)=NN2c2nc(-c3ccc(Cl)cc3)c(C#N)c(N3CCOCC3)n2)cc(OC)c1OC` (stereo not drawn), the growth is 107%.

As for `O=C(Nc1ccc(OCC(=O)c2ccc(Cl)cc2)cc1)Nc1ccc(Cl)c(C(F)(F)F)c1`, the growth was 27.6%.

Take `Cc1ccc2sc3c(c2c1)Oc1nc[nH]c(=O)c1C3c1cccc(F)c1` (stereo not drawn): the growth is 102%.

Regarding `Cc1cc(N=C2NC(=O)/C(=C/c3cc(C(C)(C)C)c(O)c(C(C)(C)C)c3)S2)n[nH]1`, the growth was 0.397% (active).

As to `COc1ccc(C2c3sc4ccc(C)cc4c3Oc3nc[nH]c(=O)c32)cc1` (stereo not drawn), the growth is 95.6%.

As to `COc1cccc(C(=O)CSc2nc(-c3ccc(OCc4ccccc4)c(OC)c3)c(C#N)c(=O)[nH]2)c1`, the growth was 106%.

For `Cc1ccc(COc2ccc(NC(=O)Nc3ccc(Cl)c(C(F)(F)F)c3)cc2)cc1`, the growth is 59.5%.

As for `CC(C)(C)c1cc(/C=C2\S/C(=N/c3ncn[nH]3)NC2=O)cc(C(C)(C)C)c1O`, the growth was 3.73% (active).

Take `Cn1cc(/C=C(/SS/C(=C/c2cn(C)c3cccc(C(=O)O)c23)C(=O)O)C(=O)O)c2c(C(=O)O)cccc21`: the growth was 110%.

Regarding `COc1ccc(C(=O)COc2ccc(NC(=O)Nc3ccccc3)cc2)cc1`, the growth is 76.6%.

For `CCn1c(SCC(=O)Nc2ccc(-c3nc4ccccc4[nH]3)cc2)nc2ccccc2c1=O`, the growth is -56.2% (active).

On to `O=C(Nc1ccc(OCc2ccc(F)cc2)cc1)Nc1ccc(Cl)c(C(F)(F)F)c1`, for which the growth is 6.77% (active).

Regarding `O=C(CC(=O)Nc1ccc(Oc2ncnc3scc(Nc4n[nH]c(=S)s4)c23)cc1)Nc1ccc(Br)cc1`, the growth is 107%.

In the case of `COc1ccc(C(=O)COc2ccc(NC(=O)Nc3ccc(Cl)c(C(F)(F)F)c3)cc2)cc1`, the growth is 25.5%.

Turning to `O=C(Nc1ccc(Oc2ncnc3scc(Nc4n[nH]c(=S)s4)c23)cc1)C1(C(=O)Nc2cccc(C(F)(F)F)c2)CC1`, the growth is 81.9%.

As to `O=C1NC(=S)S/C1=C\c1cn(-c2ccccc2)nc1-c1ccc([N+](=O)[O-])cc1`, the growth was 9.76% (active).

As for `O=C(CSc1nc2ccccc2c(=O)n1-c1ccc(Cl)cc1)Nc1ccc(-c2nc3ccc([N+](=O)[O-])cc3[nH]2)cc1`, the growth was 21.1%.

These data come from PubChem BioAssay (NCI).
